Compound activity deposited in PubChem BioAssay by several laboratories.
aSyn 5UTR inh: 5' untranslated region of α-synuclein, MLPCN primary screen. alpha-synuclein 5'UTR reporter, inhibitor activity. inhibition, % (tested at 7.5 µM). 300,000 compounds, 0.82% hits; in the data active means inhibition above about 60%; inconclusive means no clear call, values can overlap the other calls;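 further: H4 neuroglioblastoma cells stably carrying SNCA 5'UTR luciferase fusion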
Ba/F3 V617F tox: loss of viability in JAK2V617F-driven Ba/F3 cells | AID 1446 | Ba/F3 EpoR-JAK2V617F viability, ATP luminescence | inhibition, % at 5.6 µM | 220,000 compounds, 1.1% hits;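 active means inhibition above the campaign mean plus 3 SD over all tested compounds, cut at about 24% in these data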;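 further: cytokine-independent growth of Ba/F3 cells driven by EpoR plus mutant JAK2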
IEC-6 tox: IEC-6 cytotoxicity, counter-screen for KLF5 inhibitors; inhibition, % at 5 µM; AID 1825; luminescence viability; 290,000 compounds, 0.78% hits; in the data active means inhibition above about 22%
BaF3 parental: counter-screen for JAK2V617F inhibitors: parental Ba/F3 viability inhibitors; CellTiter-Glo ATP luminescence; inhibition, % at 5.6 µM; 220,000 compounds, 1.1% hits; AID 1486;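 active means inhibition above a per-campaign cutoff, the mean inhibition of all tested compounds plus 3 SD, cut at about 27% in these data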
APP 5UTR inh: APP translation inhibition. AID 1285. SH-SY5Y APP 5'UTR-luciferase reporter, luminescence. 190,000 compounds, 0.82% hits. inhibition, % at 2 µM;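 active means inhibition above a set limit, derived from the sample mean plus 3 SD, cut at about 45% in these data; inconclusive means one replicate passes the limit while the other fails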
KLF5 inhibitor: suppresses KLF5 promoter-driven expression. DLD-1 KLF5 promoter-luciferase reporter, luminescence. inhibition, % at 5 µM. 290,000 compounds, 0.23% hits. AID 1700;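 active means inhibition above a per-plate limit of that plate's mean compound inhibition plus 3 SD, cut at about 60% in these data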;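 further: higher means less KLF5 promoter-driven luciferase light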
Numbers stand for hits; - = inactive; ? = inconclusive; . = no result given. This is a sample that favours compounds with a hit; in the whole collection about 2.2% have one here.

SMILES | aSyn 5UTR inh | Ba/F3 V617F tox | IEC-6 tox | BaF3 parental | APP 5UTR inh | KLF5 inhibitor
Cc1cccc2cc(-c3ccccc3)c(-c3ccccc3)c[n+]12 | - | 90 | - | 72 | - | -
NC(=S)N/N=C/c1ccccc1OCCSc1ccc(Cl)cc1 | - | 44.5 | - | 44.0 | - | -
COc1cccc(CN2CC(C(=O)N(C)Cc3ccc(C)cc3)CCC2=O)c1 (stereo unspecified) | - | . | - | . | . | -
CC(=O)Nc1ccc(NC(=O)C(C)OC(=O)CNS(=O)(=O)c2ccc(Br)cc2Cl)cc1 (stereo unspecified) | - | . | - | . | . | -
CCOc1ccc(C(=O)Nc2nnc(SCC(=O)NCC3CCCO3)s2)cc1 (stereo unspecified) | 76 | . | - | . | . | -
CCCCCCCCn1cnc2c(N)c(C)c(C)cc21 | - | 75.8 | - | 59.6 | - | -
COc1ccc(CCNc2ncnc3sccc23)cc1OC | - | 64 | - | 69 | - | -
CCC(=O)Nc1nc2ccccc2n1Cc1ccc(C)cc1 | 77.4 | - | - | - | - | -
N#C/C(=C\c1ccc(OCCN2CCOCC2)cc1)C(=O)Nc1ccc(S(N)(=O)=O)cc1 | - | . | - | . | . | -
CCc1ccc(Nc2cnn(C34CC5CC(CC(CC(=O)O)(C5)C3)C4)c(=O)c2Cl)cc1 | - | - | - | - | 57 | -
COc1ccc2cc1Oc1ccc(cc1)C[C@H]1c3cc(c(OC)cc3CCN1C)Oc1c(OC)c(OC)cc3c1[C@H](C2)N(C)CC3 | - | . | . | . | . | .
CC(=O)Nc1ccccc1NC(=O)C/C(C)=N/NC(=O)Cc1cccc2ccccc12 | - | . | - | . | . | -
Cn1c2ccc(Br)cc2c2nnc(SCC(=O)O)nc21 | 62.0 | . | - | . | . | -
Cc1ccc2cc(CN(CC(C)C)S(=O)(=O)c3cccc4nonc34)c(=O)[nH]c2c1 | - | . | - | . | . | -
Cc1ccc(-c2cc(-c3ccc(F)cc3)nc(N)c2C#N)o1 | 63 | - | - | - | - | -
CC(C)CN1C(=O)NC(NC(=O)c2ccco2)(C(F)(F)F)C1=O (stereo unspecified) | - | - | - | 95.0 | - | -
CCOc1ccccc1/C=N/NC(=O)c1c(C)nc2ccc(Br)cn12 | - | . | - | . | . | -
Cc1ccc2cc3c(N)c4c(C)ccc(C)c4nc3nc2c1 | - | - | - | - | 56.1 | -
COC(=O)C(Cc1ccc(OC(=O)c2ccc(Cl)cc2)cc1)N1Cc2ccccc2C1=O (stereo unspecified) | - | - | - | 96.4 | - | -
C=CCNC(=O)c1onc(CSc2ccc(Cl)cc2)c1C(=O)O | - | 48.7 | - | 35.4 | - | -
CCCCC(=O)NC(=S)Nc1ccccc1C(=O)Nc1ccccc1 | - | - | - | - | - | -
O=C(Cc1ccccc1)c1ccccc1C(=O)N1CCCCC1 | - | . | - | . | . | -
Cc1ccc(NC2=C(N3CCCCC3)C(=O)c3ccccc3C2=O)cc1 | - | 96.0 | - | 97.7 | - | -
Cc1ccc(S(=O)(=O)N2CCN(C(=O)CSC3CCCC3)CC2)c(C)c1 | - | - | - | 94 | - | -
COc1cc(NC(=O)CSc2ncnc3sc4c(c23)CCC(C)C4)c(C(=O)O)cc1OC (stereo unspecified) | - | . | - | . | . | -
SMILES | aSyn 5UTR inh | Ba/F3 V617F tox | IEC-6 tox | BaF3 parental | APP 5UTR inh | KLF5 inhibitor
O=Cc1[nH]c2ccccc2c1N(C(=O)CCl)c1ccc([N+](=O)[O-])cc1 | 84.2 | - | - | - | . | -
O=C(O)CNS(=O)(=O)c1ccc(C2CCCCC2)cc1 | - | - | - | - | - | -
CC(C)(C)c1ccc(NC(=O)COC(=O)C2(C)CC2(Cl)Cl)cc1 (stereo unspecified) | - | - | - | - | - | -
Cc1ccc(-c2nc(-c3ccc(Cl)cc3)sc2CC(=O)O)c(C)c1 | - | - | - | - | - | -
N=c1c2c(n(Cc3ccc(F)cc3)c3c1CCC3)CCC2 | - | 49 | - | 65 | - | -
Cc1ccc(NC2=C/C(=N\S(=O)(=O)c3cccs3)c3ccccc3C2=O)c(C)c1 | 118 | 56 | - | 33 | - | -
COc1ccc(-c2c[n+](CC(=O)c3ccccc3)c3n2CCCCC3)cc1 | - | 48.4 | - | 59.6 | . | -
CCCCc1ccc(-c2ccc(C)cc2O)nc1 | 84.4 | - | - | - | - | -
O=C(COC(=O)CCC(=O)c1cccs1)NC1CC1 | - | - | - | - | - | -
C/C(=N\NC(=O)C(C)Oc1ccc([N+](=O)[O-])cc1)c1ccccn1 (stereo unspecified) | 72.3 | - | - | - | 63.1 | -
CC1CCCN(C2(O)C(=O)Nc3ccc([N+](=O)[O-])cc32)C1 (stereo unspecified) | - | . | - | . | . | -
CN1CCN(C(c2cccnc2)c2ccc3cccnc3c2O)CC1 (stereo unspecified) | - | - | - | - | - | -
COc1cc2c(cc1OC)C(c1ccccc1)=NCC2 | - | - | - | - | - | -
COc1cccc(N(C(=O)CNC(=O)c2ccco2)C(C(=O)NC2CCCC2)c2ccco2)c1 (stereo unspecified) | - | . | - | . | . | -
COc1ccc(C[C@H]2COC(=O)[C@@H]2Cc2ccc(OC3OC(CO)C(O)C(O)C3O)c(OC)c2)cc1OC (stereo partly specified) | - | - | - | 41 | - | -
Cc1onc(-c2c(F)cccc2Cl)c1C(=O)NCc1ccc2c(c1)OCO2 | - | . | - | . | . | -
N#CC(Sc1ccccn1)c1ccc(Cl)cc1Cl (stereo unspecified) | - | 28 | - | 40 | - | -
O=C(CSc1cccc[n+]1[O-])N1CCCCCC1 | - | - | - | - | - | -
CCCn1c2c(c(O)c(C(=O)Nc3nc4ccccc4s3)c1=O)CCCC2 | - | - | - | 81 | - | -
O=C(Nc1ncccc1O)c1ccc2c(c1)OCCO2 | - | . | . | . | . | .
CC(OC(=O)C1=NNC(=O)CC1)C(=O)Nc1ncc(Cl)cc1Cl (stereo unspecified) | - | - | - | 81 | - | -
CC(=O)/C(N=Nc1c(C)n(C)n(-c2ccccc2)c1=O)=C(\C)O | - | - | - | - | 78.6 | -
CC(C)(C)c1ccc(Oc2ccc(NC(=O)c3ccccc3C(=O)O)cn2)cc1 | 85.7 | - | - | - | . | -
O=C(CSc1n[nH]c(=O)n1-c1cccnc1)Nc1ccccc1 | - | . | - | . | . | -
N#CC1=C(SCC(=O)c2ccc(Br)cc2)NC2=C(C(=O)CCC2)C1c1ccco1 (stereo unspecified) | . | - | - | - | 67 | -
SMILES | aSyn 5UTR inh | Ba/F3 V617F tox | IEC-6 tox | BaF3 parental | APP 5UTR inh | KLF5 inhibitor
CC(/C=N/NC(=O)c1cc(-c2ccccc2)nc2ccccc12)=C\c1ccco1 | - | - | - | - | 85 | -
CCCCCN(C(=O)CCC(=O)OCC(=O)c1cccc(OC)c1)c1c(N)n(CCCC)c(=O)[nH]c1=O | - | . | - | . | . | -
COc1ccc(C(=O)Nc2ccc(NS(=O)(=O)c3ccccc3)cc2)cc1OC | - | - | - | - | . | -
COc1cccc(/C=N/Nc2ncnc(Cl)c2N)c1O | 88.9 | - | - | - | 78.0 | -
CCS(=O)(=O)c1ccc(OC)c(N=Nc2ccc(O)c3ncccc23)c1 | 65.8 | - | - | - | 67.4 | -
C(=C\c1ccccc1)/CSc1nnc(-c2ccncc2)n1Cc1ccco1 | - | - | - | - | - | -
COC(CNC(=O)CCc1c(C)nc2c(-c3ccc(F)cc3)c(C)nn2c1C)OC | - | - | - | - | 55.0 | -
CCNc1nc(SCC(=O)OC)nc(N(C)C)n1 | - | - | - | - | - | -
COCCN(CC(=O)NCC1CCCO1)C(=O)CCC(=O)Nc1cc(C)ccn1 (stereo unspecified) | - | - | - | - | - | -
